Measurements taken from PubChem BioAssay (NCI).
Compounds without any hit were thinned out: in the full panel of roughly 83,000, 20% have a hit.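 48-hour exposure, single concentration, 96-well plates; percent growth endpoint where 0 means no net growth. Active: below 10.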 Activity calls are given as the source filed them.

Columns and labels:
Experiment in all cases: NCI-60 one-dose screen, 48 h (100 = growth as untreated, 0 = no growth, -100 = all killed)
Details in all cases: 10 µM unless noted
SK-MEL-2 melanoma = test system: SK-MEL-2 melanoma
EKVX NSCLC = test system: EKVX NSCLC
SN12C renal = test system: SN12C renal
UO-31 renal = test system: UO-31 renal
TK-10 renal = test system: TK-10 renal
ACHN renal = test system: ACHN renal
CAKI-1 renal = test system: CAKI-1 renal
A498 renal = test system: A498 renal
MOLT-4 leukemia = test system: MOLT-4 leukemia
CCRF-CEM leukemia = test system: CCRF-CEM leukemia

Measured: growth

C(=C\c1nccc2c1[nH]c1ccccc12)/c1ccccc1
inactive: SK-MEL-2 melanoma 37.4% | EKVX NSCLC 38.3% | SN12C renal 46.2% | UO-31 renal 13.2% | TK-10 renal 34% | ACHN renal 35.6% | A498 renal 40.4% | MOLT-4 leukemia 49.1%
active: CAKI-1 renal -8.56%

O=C(/C=C/c1ccc(C(F)(F)F)cc1)Nc1ccc(C=C2c3ccccc3C(=O)c3ccccc32)cc1
inactive: SK-MEL-2 melanoma 25.5% | EKVX NSCLC 53.6% | SN12C renal 89.6% | UO-31 renal 72.6% | TK-10 renal 70.2% | ACHN renal 74.8% | CAKI-1 renal 56.2% | CCRF-CEM leukemia 32.6% | MOLT-4 leukemia 47.5%

CC(O)CN(CC(C)O)c1ccc2c(c1)Cc1cc([N+](=O)[O-])ccc1-2 (stereo not drawn)
inactive: SK-MEL-2 melanoma 95.9% | EKVX NSCLC 74.8% | SN12C renal 99.6% | UO-31 renal 63.2% | TK-10 renal 97.3% | ACHN renal 93% | CAKI-1 renal 84.6% | CCRF-CEM leukemia 106% | MOLT-4 leukemia 69.8%

COc1ccc(-n2nc(C)c3c(Nc4ccc(NC(=O)Nc5cccc(C(F)(F)F)c5)cc4)ncnc32)cc1
active: SK-MEL-2 melanoma -21.1% | UO-31 renal -44.9% | ACHN renal -10.2% | CAKI-1 renal -18.9% | MOLT-4 leukemia 8.98%
inactive: EKVX NSCLC 10.1% | SN12C renal 22.5% | TK-10 renal 10.7% | A498 renal 48.5%

COC(=O)[C@@H]1CCCN1C(=O)[C@@H]1CCCN1C(=O)[C@H](Cc1ccccc1)NC(=S)Nc1cc(C(F)(F)F)cc(C(F)(F)F)c1
inactive: EKVX NSCLC 75.7% | SN12C renal 95% | UO-31 renal 75.5% | TK-10 renal 85.1% | ACHN renal 72.2% | CAKI-1 renal 72.3% | CCRF-CEM leukemia 53.4% | MOLT-4 leukemia 50.1%
active: SK-MEL-2 melanoma -21.9%

Cc1ncc(C(=O)Nc2ccc(CN3CCN(C)CC3)c(C(F)(F)F)c2)cc1C#Cc1cnc2cccnn12
active: SK-MEL-2 melanoma -55.4% | EKVX NSCLC -3.95% | SN12C renal 0.116% | UO-31 renal 1.45% | TK-10 renal -3.71% | ACHN renal -1.57% | CAKI-1 renal -16.7% | CCRF-CEM leukemia 5.77% | MOLT-4 leukemia -0.188%

COc1ccc(/C=C/c2nc(-c3n[nH]c(=O)n3-c3ccccc3)c3ccccc3n2)cc1
inactive: SK-MEL-2 melanoma 99.2% | EKVX NSCLC 94.6% | SN12C renal 91.5% | UO-31 renal 79.8% | TK-10 renal 108% | ACHN renal 102% | CAKI-1 renal 84% | CCRF-CEM leukemia 90% | MOLT-4 leukemia 95%

O=C(COc1cccc(/C=C2\CSc3ccccc3C2=O)c1)Nc1nccs1
inactive: SK-MEL-2 melanoma 69.3% | EKVX NSCLC 25.5% | SN12C renal 89.4% | UO-31 renal 60.1% | TK-10 renal 70% | ACHN renal 69.9% | CAKI-1 renal 78.1%
active: CCRF-CEM leukemia 4.26% | MOLT-4 leukemia -51.1%

O=[N+]([O-])c1ccccc1/C=N\NC(=S)N/N=C/c1ccccc1[N+](=O)[O-]
inactive: SK-MEL-2 melanoma 56.6% | EKVX NSCLC 70.5% | SN12C renal 86.3% | UO-31 renal 27.4% | TK-10 renal 46.8% | ACHN renal 78.8% | CAKI-1 renal 42.2% | CCRF-CEM leukemia 82.7% | MOLT-4 leukemia 37.8%

Cc1cc(C)nc(SC2=C(Nc3ccc(C)c(Cl)c3)C(=O)N(Cc3ccccc3)C2=O)n1
inactive: SK-MEL-2 melanoma 85.3% [30 µM] | EKVX NSCLC 52.7% [30 µM] | SN12C renal 66.9% [30 µM] | UO-31 renal 16.7% [30 µM] | TK-10 renal 84.8% [30 µM] | ACHN renal 81% [30 µM] | CAKI-1 renal 54.3% [30 µM] | A498 renal 69.5% [30 µM]
active: MOLT-4 leukemia 7.47% [30 µM]

COC(=O)c1ccc(NC(=O)c2ccc(-c3cccc([N+](=O)[O-])c3)o2)cc1
inactive: SK-MEL-2 melanoma 98.4% | EKVX NSCLC 79% | SN12C renal 97.3% | UO-31 renal 72.9% | TK-10 renal 111% | ACHN renal 94.6% | CAKI-1 renal 88% | A498 renal 105% | MOLT-4 leukemia 103%

C#CCOc1ccc2ncnc(N3CCC(NC(=O)CCl)CC3)c2c1
inactive: SK-MEL-2 melanoma 69.6% [8.25 µM] | EKVX NSCLC 72.7% [8.25 µM] | SN12C renal 63.6% [8.25 µM] | UO-31 renal 40.6% [8.25 µM] | TK-10 renal 69% [8.25 µM] | ACHN renal 57.6% [8.25 µM] | CAKI-1 renal 71.4% [8.25 µM] | A498 renal 29.9% [8.25 µM] | MOLT-4 leukemia 40.9% [8.25 µM]

O=[N+]([O-])c1ccc(Nc2nc(NCCN3CCOCC3)ncc2[N+](=O)[O-])cc1
inactive: SK-MEL-2 melanoma 93.7% | EKVX NSCLC 88.2% | SN12C renal 90.2% | UO-31 renal 63.9% | TK-10 renal 76.5% | ACHN renal 80.9% | CAKI-1 renal 56.7% | A498 renal 79.1% | MOLT-4 leukemia 103%

CC(C)CSc1nc(N)nc2c1ncn2C1OC(CO)C(O)C1O (stereo not drawn)
inactive: SK-MEL-2 melanoma 111% | EKVX NSCLC 93.2% | SN12C renal 94% | UO-31 renal 95.2% | TK-10 renal 107% | ACHN renal 94.6% | CAKI-1 renal 82.8% | CCRF-CEM leukemia 102% | MOLT-4 leukemia 110%

O=C(COc1ccc(/C=C2\COc3ccccc3C2=O)cc1)Nc1nccs1
active: CCRF-CEM leukemia 7.16%
inactive: SK-MEL-2 melanoma 72.8% | EKVX NSCLC 102% | SN12C renal 114% | UO-31 renal 73.2% | TK-10 renal 88.7% | ACHN renal 94.1% | CAKI-1 renal 103% | MOLT-4 leukemia 22.5%

CCc1c(Nc2ccccc2C)nc(N)[nH]c1=O
inactive: SK-MEL-2 melanoma 109% | EKVX NSCLC 94.5% | SN12C renal 100% | UO-31 renal 90.7% | TK-10 renal 105% | ACHN renal 106% | CAKI-1 renal 90.9% | CCRF-CEM leukemia 100% | MOLT-4 leukemia 99.4%

O=C(Cc1ccc(/C=C/C(=O)c2ncc[nH]2)cc1)Nc1ccccc1
inactive: SK-MEL-2 melanoma 82.8% | EKVX NSCLC 64.6% | SN12C renal 21.8% | UO-31 renal 31.3% | TK-10 renal 49.1% | ACHN renal 76% | A498 renal 83.5%
active: CCRF-CEM leukemia 3.9%

COc1cc(C(=O)/C=C/c2cccnc2Nc2ccc(Cl)cc2)cc(OC)c1OC
inactive: EKVX NSCLC 23.7%
active: SK-MEL-2 melanoma -65% | SN12C renal -58.7% | UO-31 renal -99.3% | TK-10 renal -68.5% | ACHN renal -97.1% | CAKI-1 renal -6.13% | CCRF-CEM leukemia -10.8% | MOLT-4 leukemia -6.63%

CCc1nc(N)nc(N)c1C#CC(C)c1cc(-c2ccnc(C)c2)c2oc(C)nc2c1 (stereo not drawn)
inactive: SK-MEL-2 melanoma 30.1% | EKVX NSCLC 19.2% | TK-10 renal 25.2% | A498 renal 10.8%
active: SN12C renal 6.91% | UO-31 renal 9.81% | ACHN renal 9.82% | CCRF-CEM leukemia 0.474% | MOLT-4 leukemia 1.69%

CCOC(=O)c1c(C)oc2ncnc(N3CCN(C(=O)COc4ccc(SC)cc4)CC3)c12
inactive: SK-MEL-2 melanoma 95.4% | EKVX NSCLC 88.1% | SN12C renal 94.9% | UO-31 renal 74.4% | TK-10 renal 103% | ACHN renal 93.5% | CAKI-1 renal 82.7% | CCRF-CEM leukemia 91.5% | MOLT-4 leukemia 88.6%

Cc1cc2c3ccccc3ccc2[n+]2ccccc12
active: SN12C renal -7% | A498 renal 9.14% | MOLT-4 leukemia 2.74%
inactive: SK-MEL-2 melanoma 40.5% | EKVX NSCLC 14.5% | UO-31 renal 56.9% | TK-10 renal 88.4% | ACHN renal 95.1% | CCRF-CEM leukemia 48.7%

CN1CCN(Cc2ccc(NC(=O)c3cncc(C#Cc4cncn5ccnc45)c3)cc2C(F)(F)F)CC1
inactive: SK-MEL-2 melanoma 24.2% | EKVX NSCLC 86.6% | SN12C renal 31.3% | UO-31 renal 44% | TK-10 renal 94.2% | ACHN renal 37.8% | CAKI-1 renal 89.2% | MOLT-4 leukemia 82.9%

CCCCC(=O)OCC1OC(n2cnc3c(=S)nc[nH]c32)C(OC(=O)CCCC)C1OC(=O)CCCC (stereo not drawn)
inactive: SK-MEL-2 melanoma 46.2% | EKVX NSCLC 31.3% | SN12C renal 27.4% | UO-31 renal 35% | TK-10 renal 14.9% | ACHN renal 17.2% | A498 renal 24.8% | CCRF-CEM leukemia 28.4%

O=[N+]([O-])c1ccc2c(c1)Cc1cc(F)ccc1-2
inactive: SK-MEL-2 melanoma 126% | EKVX NSCLC 68.7% | SN12C renal 99% | UO-31 renal 88.8% | TK-10 renal 96.8% | ACHN renal 103% | CAKI-1 renal 96.4% | CCRF-CEM leukemia 81.9% | MOLT-4 leukemia 94.1%

O=C(/C=C/C=C/c1ccc2c(c1)OCO2)N/N=C\c1ccc(O)cc1O
inactive: SK-MEL-2 melanoma 52.8% | EKVX NSCLC 20.2% | SN12C renal 32.8% | UO-31 renal 11.4% | TK-10 renal 31% | ACHN renal 14.4% | CCRF-CEM leukemia 18% | MOLT-4 leukemia 13.3%
active: CAKI-1 renal 9.65%

COc1ccc(/C=C\c2cc(OC)c(OC)c(OC)c2)cc1OC(=O)c1cccc(Cn2cc(CCOC(=O)[C@H](N)Cc3cn(C)c4ccccc34)nn2)c1
inactive: SK-MEL-2 melanoma 51.1% | EKVX NSCLC 47.2% | SN12C renal 38.5% | UO-31 renal 42.5% | TK-10 renal 79.6% | ACHN renal 26.6% | CAKI-1 renal 34.4% | CCRF-CEM leukemia 10.2%
active: MOLT-4 leukemia 6.32%

COc1cc(/C=C/C(=O)c2cccnc2Nc2ccc(F)cc2)cc(OC)c1OC
inactive: SK-MEL-2 melanoma 27.5% | EKVX NSCLC 69.5% | SN12C renal 16.2% | UO-31 renal 75.6% | TK-10 renal 77.8% | ACHN renal 45.7% | CAKI-1 renal 51.6%
active: CCRF-CEM leukemia -10.6% | MOLT-4 leukemia 5.4%

CCN1CCN(c2nc(NCCNc3ccnc4cc(Cl)ccc34)c3ccccc3n2)CC1
inactive: EKVX NSCLC 53.3% | A498 renal 77.1%
active: SK-MEL-2 melanoma -71.4% | SN12C renal -5.71% | UO-31 renal -75.2% | TK-10 renal -19.4% | ACHN renal -25.7% | CCRF-CEM leukemia -12.8%
